Compound activity from PubChem BioAssay.
ELG1 DNA repair: ELG1-dependent DNA repair inhibition; HEK293T ELG1-luciferase reporter, luminescence, 16 h; DNA damage induced by 5-fluorouridine; 2.3% of 330,000 active; AID 504467; Potency, µM (highest dose often 46.1 µM), without a hit: at the highest dose activity change, negative = inhibition, most hits filed as inhibitors; also: potency is read from the fitted curve at half-maximal effect; nearly all actives have a fitted effect of over 55% in size
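Quantitative HTS, concentration-response format. 2,000 cells/well co-treated with 5-fluorouridine and compound, 16 hr in 5% CO2 at 37 °C; ONE-Glo luminescence read after 30 min.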
HT1080-NT tox: kills 2HG-producing HT-1080-NT fibrosarcoma cells | Potency, µM (doses to about 46.1 µM), for inactives: at the top dose activity, negative = less viability, hits mostly cytotoxic | 1.6% of 360,000 active | HT-1080-NT fibrosarcoma viability, CellTiter-Glo ATP luminescence, 48 h;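 also: NT is the 2HG producing partner of a matched IDH1 knockdown line; potency is read from the fitted curve at half-maximal effect; 0% = DMSO-treated cells and -100% = media-only wells without cells; nearly all actives have a fitted effect of over 55% in size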
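Compounds were tested in concentration-response format on HT-1080-NT cells for 48 hours at 37 degrees C. Cell viability came from CellTiter-Glo luminescence; curves were classified by r2, response magnitude and activity.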
TDP1 cell noCPT: qHTS for Inhibitors of human tyrosyl-DNA phosphodiesterase 1 (TDP1): qHTS in cells in absence of CPT. Potency, µM (top dose mostly 46.2 µM), without a hit: top-dose activity change, negative = growth inhibition, hits mostly inhibitors. DT40 Tdp1-/- hTDP1 cells, no CPT, ATP luminescence, 48 h. 15% of 420,000 active; also: potency is read from the fitted curve at half-maximal effect; nearly all actives have a fitted effect of over 55% in size
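Chicken DT40 Tdp1-/- cells complemented with human TDP1, screened without camptothecin (DMSO vehicle only), 400 cells/well. Compounds pin-transferred, cells incubated at 37 °C for at least 48 hr. Growth read as ATP-dependent luminescence (CellTiter-Glo, 30 min at RT).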
IL1B secr inh: inflammasome signaling inhibition, IL-1 beta readout. activity change, % at 57.5 µM. THP-1 LPS/ATP IL-1B secretion, AlphaLISA, 16 h; stronger effect = lower value. 4.7% of 360,000 active; in the data active = activity change below about -50%; inconclusive = mostly about -30% to -49%
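THP-1 cells pretreated 1 hr with compounds (up to 57.5 uM final), then stimulated with LPS (250 ng/mL final) plus ATP (1.25 mM final); secreted IL-1B measured by AlphaLISA after 16 hr, decreased signal indicating inhibition.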
DT40 TDP1 CPT: DT40-hTDP1 cell growth loss with CPT; 12% of 420,000 active; Potency, µM (doses to about 46.2 µM), for inactives: at the highest dose activity change, negative = growth inhibition, hits mostly inhibitors; chicken DT40 Tdp1-/-;hTDP1 cells + 20 nM CPT, ATP luminescence, 48 h; also: potency is read from the fitted curve at half-maximal effect; nearly all actives have a fitted effect of over 55% in size
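Chicken DT40 Tdp1-/- cells complemented with human TDP1, 400 cells/well, exposed to compounds plus 20 nM camptothecin for at least 48 h at 37 C; viability read as ATP content by CellTiter-Glo luminescence.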
HT1080 IDH1KD tx: HT-1080 IDH1 knockdown cell toxicity (counter line) | HT-1080 IDH1 knockdown viability, ATP luminescence, 48 h | Potency, µM (highest dose often 46.1 µM), without a hit: at the top dose activity, negative = toxicity, hits mostly cytotoxic | 2% of 360,000 active;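 also: potency is read from the fitted curve at half-maximal effect; 0% = DMSO wells and -100% = cell-free medium wells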
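Knockdown cells (IDH1KD HT-1080) received compounds 2 h after plating at 750 cells/well and were kept 48 h at 37 °C in 5% FBS RPMI. A CellTiter-Glo luminescence read gave % activity for curve fitting.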
* marks the source's active call; other numbers are inactive results. Hits are enriched below; roughly 19% of the tested compounds scored in any of these assays. Unless noted, calls follow the shape of the dose curve; as a rule, active = well fitted curve in the direction sought with a large enough effect; inconclusive = small, poorly fitted or top-dose-only effect, or another doubt; inactive = no such curve, though single readings can be large; an effect the other way counts as inactive or inconclusive. Unless noted, % is scaled to controls: 0 for no effect and ±100 for the full control effect.

O=c1c2ccccc2oc2ccc(Oc3ccccc3)cc12 was read as ELG1 DNA repair inconclusive, HT1080-NT tox 21%, TDP1 cell noCPT inconclusive, IL1B secr inh -10, DT40 TDP1 CPT inconclusive and HT1080 IDH1KD tx 7%.
Screening COc1cc(C2c3c(-c4ccccc4)n[nH]c3C(=O)N2c2ccccc2)ccc1O (stereo not drawn) returned ELG1 DNA repair -13%, HT1080-NT tox -11%, TDP1 cell noCPT inconclusive, IL1B secr inh -23, DT40 TDP1 CPT inconclusive and HT1080 IDH1KD tx -13%.
For COc1ccc(NC(=O)CSc2nc(=O)n(CCN3CCOCC3)c3c2CCC3)cc1 the results were ELG1 DNA repair -7%, HT1080-NT tox 1%, TDP1 cell noCPT 9%, IL1B secr inh -1, DT40 TDP1 CPT -5% and HT1080 IDH1KD tx -15%.
Screening Cc1ccc(CNC(=O)CSc2nc(N3CCCCC3)nc(N3CCCCC3)n2)cc1 returned ELG1 DNA repair 1%, HT1080-NT tox inconclusive, TDP1 cell noCPT 23µM*, IL1B secr inh 0, DT40 TDP1 CPT 21µM* and HT1080 IDH1KD tx inconclusive.
`BrC(/C=N/N1CCN(Cc2ccccc2)CC1)=C/c1ccccc1` gave ELG1 DNA repair inconclusive, HT1080-NT tox -6%, TDP1 cell noCPT 6.5µM*, IL1B secr inh -82*, DT40 TDP1 CPT 13µM* and HT1080 IDH1KD tx 7%.
`COc1ccc(/C=N/NC(=O)C2c3ccccc3-c3ccccc32)cc1` gave ELG1 DNA repair inconclusive, HT1080-NT tox -29%, TDP1 cell noCPT 21µM*, IL1B secr inh 6, DT40 TDP1 CPT inconclusive and HT1080 IDH1KD tx inconclusive.
For O=C(Nc1ccccc1)c1ccc[n+](Cc2ccc([N+](=O)[O-])cc2)c1 the results were ELG1 DNA repair 17%, HT1080-NT tox 5%, TDP1 cell noCPT 2%, IL1B secr inh -59*, DT40 TDP1 CPT 0% and HT1080 IDH1KD tx 5%.
For CCC(C(=O)Nc1ccncc1)c1ccccc1 (stereo not drawn) the results were ELG1 DNA repair -24%, HT1080-NT tox 5%, TDP1 cell noCPT 16µM*, IL1B secr inh 47, DT40 TDP1 CPT inconclusive and HT1080 IDH1KD tx 4%.
Screening N#Cc1ccc(CN2CC[C@@]3(CCCN(C(=O)c4ccncc4)C3)C2)cc1 returned TDP1 cell noCPT 1% and DT40 TDP1 CPT 8%.
Screening COc1ccc(NC(=O)c2[nH]c(C)c(C(C)=O)c2C)cc1 returned ELG1 DNA repair inconclusive, HT1080-NT tox 6%, TDP1 cell noCPT inconclusive, IL1B secr inh 20, DT40 TDP1 CPT -9% and HT1080 IDH1KD tx 25%.
Screening Cc1ccc(-n2nc(C)c3nc(CCC(=O)Nc4ccc(F)cc4)c(=O)n(C)c32)cc1 returned TDP1 cell noCPT -1% and DT40 TDP1 CPT -2%.
Screening CC(C)(C)OC(=O)NCc1ccc(CNC(=O)c2[nH]cnc2C(=O)N[C@@H](Cc2ccccc2)C(=O)OCc2ccccc2)cc1 returned ELG1 DNA repair -8%, HT1080-NT tox -27%, TDP1 cell noCPT 23µM*, IL1B secr inh 4, DT40 TDP1 CPT inconclusive and HT1080 IDH1KD tx -6%.
N=c1c2c(-c3ccccc3)c(-c3ccccc3)n(Cc3ccccc3)c2ncn1CCCn1ccnc1 was read as ELG1 DNA repair inconclusive, HT1080-NT tox 23µM*, TDP1 cell noCPT inconclusive, IL1B secr inh -27, DT40 TDP1 CPT 16µM* and HT1080 IDH1KD tx 23µM*.
`O=C(COc1ccccc1)Nc1cccc2nsnc12` gave ELG1 DNA repair 18%, HT1080-NT tox 0%, TDP1 cell noCPT -28%, IL1B secr inh 5, DT40 TDP1 CPT 8% and HT1080 IDH1KD tx 7%.
`N#CCOc1ccccc1CNC[C@H]1O[C@@H](n2cnc3c(=O)[nH]c(N)nc32)[C@H](O)[C@@H]1O` gave HT1080-NT tox 20%, TDP1 cell noCPT -1%, IL1B secr inh 10, DT40 TDP1 CPT 0% and HT1080 IDH1KD tx 19%.
`Cc1cccc(C)c1NC(=O)C1(C)CN(S(C)(=O)=O)CC(=O)N1CC(F)(F)F` (stereo not drawn) gave HT1080-NT tox 4%, TDP1 cell noCPT 6%, IL1B secr inh 24, DT40 TDP1 CPT 7% and HT1080 IDH1KD tx 7%.
For Cc1csc(NC(=O)CSc2nnc(Cn3c(=O)sc4ccccc43)n2-c2ccccc2)n1 the results were ELG1 DNA repair inconclusive, HT1080-NT tox -2%, TDP1 cell noCPT -100%, IL1B secr inh inconclusive, DT40 TDP1 CPT 7.3µM* and HT1080 IDH1KD tx -7%.
CC[C@@H]1CC=C[C@H]2[C@H]1C(=O)N(Cc1ccccc1)[C@H]2c1ccc2ccccc2c1 was read as ELG1 DNA repair -6%.
For Cc1ccc(NC(=O)CN(C)C(=O)COc2ccccc2-c2ccccc2)cc1 the results were ELG1 DNA repair inconclusive, HT1080-NT tox inconclusive, TDP1 cell noCPT 15µM*, IL1B secr inh -65*, DT40 TDP1 CPT -29% and HT1080 IDH1KD tx inconclusive.
Screening C[C@@H](C(=O)NNC(=O)c1ccc(Cl)cc1)N1C(=O)C2CC=CCC2C1=O (stereo partly drawn) returned ELG1 DNA repair 28%, HT1080-NT tox 4%, TDP1 cell noCPT -1%, IL1B secr inh 1, DT40 TDP1 CPT -4% and HT1080 IDH1KD tx 8%.
`CC(C)(C)c1ccc(S(=O)(=O)/C=C/C#N)cc1` gave TDP1 cell noCPT 0.56µM* and DT40 TDP1 CPT 0.79µM*.
`Cc1cccc(C(C)C)c1NC(=O)c1ccc2c(c1)CCCN2S(C)(=O)=O` gave TDP1 cell noCPT -24% and DT40 TDP1 CPT inconclusive.
O=C1OCC2=C1C(c1ccc3c(c1)OCO3)c1cc3c(cc1O2)OCO3 (stereo not drawn) was read as HT1080-NT tox 3.3µM*, TDP1 cell noCPT 2.3µM*, IL1B secr inh 6, DT40 TDP1 CPT 2.1µM* and HT1080 IDH1KD tx 6.5µM*.
For CSc1ccccc1C(=O)N1CCN(c2ncccn2)CC1 the results were ELG1 DNA repair -5%, HT1080-NT tox -4%, TDP1 cell noCPT 3%, IL1B secr inh 48, DT40 TDP1 CPT -9% and HT1080 IDH1KD tx 1%.
`CC1=CC(=O)Nc2ccccc2S1` gave HT1080-NT tox -3%, TDP1 cell noCPT inconclusive, IL1B secr inh -6, DT40 TDP1 CPT inconclusive and HT1080 IDH1KD tx -6%.
